Bioassay records deposited in PubChem by several laboratories.
The list is not random: actives were taken first. Their share in the collection is about 5.1%.
TMEM16A act: activators or potentiators of mouse TMEM16A chloride channel. actives 0.3% (n = 340,000). B-score at 10 µM. Q8BHY3. HEK293 TMEM16A/YFP-H148Q/I152L, iodide quench fluorescence; hits give low values;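 active = fluorescence-ratio B-score plate-corrected deviation score at least 3 library SD below zero, with starting fluorescence score within 5 deviations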;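 note: channel opened by trigger with iodide after compound preincubation; score built on the fluorescence ratio of max minus min over baseline; more negative score means more quench and so TMEM16A activation or potentiation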
Target sequence (Q8BHY3 whole entry, looked up): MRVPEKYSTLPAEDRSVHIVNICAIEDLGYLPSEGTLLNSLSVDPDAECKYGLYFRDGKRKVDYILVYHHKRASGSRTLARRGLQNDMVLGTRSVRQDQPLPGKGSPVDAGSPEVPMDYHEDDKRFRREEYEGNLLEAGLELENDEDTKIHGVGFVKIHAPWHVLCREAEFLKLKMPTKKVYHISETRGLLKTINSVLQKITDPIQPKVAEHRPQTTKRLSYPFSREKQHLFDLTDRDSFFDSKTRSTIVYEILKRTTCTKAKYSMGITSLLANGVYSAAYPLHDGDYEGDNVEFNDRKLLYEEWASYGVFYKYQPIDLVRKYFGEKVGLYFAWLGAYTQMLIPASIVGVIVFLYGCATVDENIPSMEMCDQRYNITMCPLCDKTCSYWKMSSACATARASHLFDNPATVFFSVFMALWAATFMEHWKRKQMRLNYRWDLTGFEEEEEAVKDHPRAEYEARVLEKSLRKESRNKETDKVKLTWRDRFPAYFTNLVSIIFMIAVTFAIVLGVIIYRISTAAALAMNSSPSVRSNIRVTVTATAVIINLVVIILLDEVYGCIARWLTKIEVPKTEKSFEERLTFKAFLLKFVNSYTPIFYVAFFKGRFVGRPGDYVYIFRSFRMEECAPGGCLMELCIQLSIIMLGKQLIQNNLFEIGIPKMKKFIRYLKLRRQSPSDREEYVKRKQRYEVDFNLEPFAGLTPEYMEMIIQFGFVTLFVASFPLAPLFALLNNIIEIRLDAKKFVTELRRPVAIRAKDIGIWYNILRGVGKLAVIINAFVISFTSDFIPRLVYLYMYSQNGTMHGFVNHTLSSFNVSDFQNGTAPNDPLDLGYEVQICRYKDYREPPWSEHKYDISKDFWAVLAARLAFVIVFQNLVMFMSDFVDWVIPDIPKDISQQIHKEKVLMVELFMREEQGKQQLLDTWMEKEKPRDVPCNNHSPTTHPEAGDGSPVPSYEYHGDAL
MPTP inh: permeability transition pore inhibition; isolated mouse mitochondria, Ca2+ swelling absorbance, 30 min; inhibition, % at 10 µM; actives 1.4% (n = 360,000);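 active = inhibition of 50% or more, scaled per plate between neutral and stimulator controls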
CRFBP-R2 block: antagonists of CRF-binding protein/CRF-R2 receptor complex. inhibition, % at 11.8 µM. actives 0.59% (n = 350,000). HEK293 CRF-R2/CRF-BP, CRF-induced calcium fluorescence. AID 588475;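 active = inhibition of the ligand-induced calcium signal above about 50% at the single tested concentration, limit read from the data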
GRIN3A LBD mod: NR3A (human) ligand-binding domain modulation; actives 2.5% (n = 340,000); Tm shift relative to glycine control, % at 25 µM; NR3A LBD differential scanning fluorimetry, Tm shift; 0% = protein alone, 100% = glycine-bound protein;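 active = melting temperature shift of at least 10% of the positive control shift, at one fixed dose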
TMEM16A inh: mouse TMEM16A channel inhibition, primary screen; HEK293 TMEM16A/YFP iodide influx fluorescence, ionomycin; normalized B-score (activity score, 25-100; higher = stronger inhibition) at 10 µM; actives 1.2% (n = 310,000); AID 588511;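 active = ratio plate-corrected score three or more library SD toward inhibition, starting fluorescence score within five deviations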;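 note: score derived from kinetic fluorescence span divided by baseline fluorescence per well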
CRFBP-R2 agonist: agonists of human CRF-binding protein/CRF-R2 receptor complex | activation, % at 13.2 µM | actives 0.46% (n = 350,000) | HEK293 CRF-R2/CRF-BP, calcium dye fluorescence (FLIPR); percent of saturating CRF peptide response;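 active = activation of at least 50%, plus an integration ratio under a set limit after plate pattern correction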
Large screens that a line does not name were inactive.

CCOc1ccccc1NC(=O)C(NCC1CCCCC1)c1ccccc1 (stereo unspecified)	TMEM16A inh 25
Cc1ccc(C(=O)/C=C/c2c[nH]c3ccccc23)cc1	GRIN3A LBD mod 28
O=C(CCSc1nc(-c2ccco2)cc(C(F)(F)F)n1)NCc1ccccn1	TMEM16A act -15
COc1ccccc1-c1cnc(C(O)c2ccc(Cl)cc2)[nH]1 (stereo unspecified)	none (no result: TMEM16A act, CRFBP-R2 block, GRIN3A LBD mod, TMEM16A inh, CRFBP-R2 agonist)
CCCOc1ccc(C2C(C(=O)c3ccc(C)o3)=C(O)C(=O)N2CCN2CCOCC2)cc1OC (stereo unspecified)	TMEM16A inh 100
Cc1cccc(C)c1NC(=O)c1ccc(-c2cc(F)ccc2F)o1	none (no result: TMEM16A act, CRFBP-R2 block, GRIN3A LBD mod, TMEM16A inh, CRFBP-R2 agonist)
Clc1ccc(-c2nnc(CSc3nnc(-c4cccs4)o3)o2)cc1	CRFBP-R2 block 54
O=C(/C=C/c1ccccc1)NC(NC(=S)Nc1cccc(O)c1)C(Cl)(Cl)Cl (stereo unspecified)	GRIN3A LBD mod 21
Cc1ccc2nc(N3C(=O)C(O)=C(C(=O)c4ccco4)C3c3ccc(O)cc3)sc2c1 (stereo unspecified)	TMEM16A inh 25 (no result: CRFBP-R2 block, GRIN3A LBD mod, CRFBP-R2 agonist)
COc1ccc(-c2cn(CCc3c[nH]c4ccccc34)nn2)cc1	GRIN3A LBD mod 19.4
O=C(Nc1cccc(C(F)(F)F)c1)c1cccc(NS(=O)(=O)c2ccc(O)c(C(=O)O)c2)c1	GRIN3A LBD mod 32
O=C(Nc1ccc(F)cc1)Nc1cnccn1	none
COc1ccc(/C=N/NC(=O)c2cccc([N+](=O)[O-])c2)cc1OC(=O)c1ccccc1	none
N#Cc1ccc(S(=O)(=O)NC2CCCCNC2=O)cc1 (stereo unspecified)	none
COc1ccc(CCN(C)C2CCCN(S(=O)(=O)c3ccccc3F)C2)cc1OC (stereo unspecified)	none
O=C(COC(=O)[C@H](Cc1ccccc1)NC(=O)c1ccco1)Nc1ccccc1OC(F)F	none (no result: TMEM16A inh)
CC(=N\Nc1ccc(Cl)cc1)/C(=N/O)C(=O)Nc1ccccc1	GRIN3A LBD mod 22.9
COc1ccc(NC(=O)Nc2ccc(OC)cc2)cc1	GRIN3A LBD mod 13.2
CC(C(=O)Nc1ccccc1Cl)c1ccc([N+](=O)[O-])cc1 (stereo unspecified)	none
COc1cccc(/C=N/Nc2ccc([N+](=O)[O-])cc2)c1O	GRIN3A LBD mod 36
Cc1ccc(NC(=O)Nc2cccc3ccccc23)cc1	none
COC(=O)c1ccc(OS(=O)(=O)N(C)C)cc1	none
O=C(NCc1ccccc1F)c1ccc(S(=O)(=O)Nc2cccc(C(F)(F)F)c2)cc1	GRIN3A LBD mod 27
NC(=O)c1ncc(C(F)(F)F)cc1Oc1cccc(F)c1	none
O=C(CCSc1nc(-c2ccc3c(c2)OCO3)cc(C(F)(F)F)n1)NCc1ccccc1	none
Cc1ccc(N2C(=O)c3cccc4c(N5CCN(C)CC5)ccc(c34)C2=O)c2cccnc12	CRFBP-R2 agonist 89 (no result: TMEM16A act, MPTP inh)
COc1ccc(OC)c(/C=N\NC(=O)c2ccc(-c3ccccc3)cc2)c1	none
CN(Cc1ccc(Cl)s1)C(=O)CSc1nnc(C2CC2)n1C1CC1	none (no result: TMEM16A inh)
COc1cc(CCC(=O)Nc2cc(S(=O)(=O)N3CCOCC3)ccc2OC(C)C)cc(OC)c1OC	none (no result: TMEM16A act, GRIN3A LBD mod, TMEM16A inh)
CCOC(=O)c1c(C)[nH]c(C(=O)COC(=O)/C=C/c2ccc(OC(F)F)cc2)c1C	GRIN3A LBD mod 13
NC(=Nc1ccccc1)Nc1ccccc1	TMEM16A act -14, CRFBP-R2 agonist 147
Cc1cccc(-n2c(SCC(=O)N3CC(=O)Nc4ccccc43)nc3ccccc3c2=O)c1C	CRFBP-R2 block 55
O=C(Nc1ccc(F)cc1)Nc1ccccc1F	none
CCCCOC(=O)c1ccc(NC(=O)Nc2ccc(OC)c(OC)c2)cc1	GRIN3A LBD mod 19.0
CCOc1ccc(C(=O)NCCN(C)C)cc1	none
O=C(Nc1cccc(-c2nc3ccccc3s2)c1)c1ccc2c(c1)OCO2	GRIN3A LBD mod 10
C=CCN(CC=C)C(=O)CCc1nnc(CCc2c[nH]c3ccccc23)o1	none
Cc1ccc2nc(CSc3nc(C)ccc3C#N)[nH]c2c1	GRIN3A LBD mod 28.9
CCOc1ccccc1NC(=O)c1ccc2c(O)c(S(=O)(=O)c3ccccc3)c(=O)[nH]c2c1	none (no result: TMEM16A act, GRIN3A LBD mod, TMEM16A inh)
O=C(CCN1N=C(c2ccccc2)CCC1=O)NCC1CCCO1 (stereo unspecified)	none
COc1ccc(/C=C/c2nc(N)nc(-c3ccccc3O)n2)cc1OC	GRIN3A LBD mod 28.1
CCN(C(=O)CN1C(=O)NC(c2ccccc2)(c2ccc(C)c(C)c2)C1=O)C1CCCCC1 (stereo unspecified)	none (no result: TMEM16A inh)
C/C=C/C1=CC(=O)C[C@H](c2ccc(OC)c(OC)c2)C1	none (no result: TMEM16A inh)
CCCCn1c(N)c(N(C)C(=O)c2cn(-c3ccccc3)nc2-c2ccccc2)c(=O)[nH]c1=O	none (no result: TMEM16A inh)
O=C(O)c1ccc(CSc2nc(-c3ccc(Cl)cc3)cc(C(F)(F)F)n2)cc1	GRIN3A LBD mod 38.2
CCOC(=O)Nc1ccc2c(c1)Nc1ccccc1S2	GRIN3A LBD mod 12
CCOC(=O)c1ccccc1NC(=O)COC(=O)C(CC)Oc1ccccc1 (stereo unspecified)	none (no result: TMEM16A act, GRIN3A LBD mod, TMEM16A inh)
Cc1ccc(S(=O)(=O)N2C[C@@H](C)[C@]3(C2)[C@H](O)[C@H](OC(=O)NC2CC2)C[C@H]2C(=O)N(c4ccccc4)C(=O)[C@H]23)cc1	none (no result: TMEM16A act, GRIN3A LBD mod, TMEM16A inh)
COc1ccc(S(=O)(=O)N(C)Cc2ccc3c(c2)OCCO3)cc1	none (no result: TMEM16A inh)
CCCN(Cc1nnc(-c2cccs2)o1)C(=O)c1cccc(S(=O)(=O)N2CCOCC2)c1	none (no result: TMEM16A inh)
CN1C(c2ccc(F)cc2)=CS/C1=C(/C#N)c1nnc(N2CCOCC2)n1-c1ccccc1	CRFBP-R2 block 95
Cc1cccc(-[n+]2c(C)cc(C)c3c(=O)[nH]c(=O)[nH]c32)c1	GRIN3A LBD mod 11.5
CC1CN(C(=O)Cn2cc(SCC(=O)N3CCOCC3)c3ccccc32)CC(C)O1 (stereo unspecified)	none
O=C(Cc1ccccc1)Nc1ccc(NC(=O)c2ccco2)cc1	none
O=C(Nc1ccc(C(=O)NN2C(=O)c3ccccc3C2=O)cc1)c1ccccc1	GRIN3A LBD mod 23.6
COCCNC(=O)C1CCCN(C(=O)c2cncc(Br)c2)CC1 (stereo unspecified)	none (no result: TMEM16A act, CRFBP-R2 block, GRIN3A LBD mod, TMEM16A inh, CRFBP-R2 agonist)
Cc1[nH]n(C(N)=S)c(=O)c1N=Nc1cccc(Cl)c1	none
COc1ccc(Cl)cc1NC(=S)NCCc1c[nH]c2ccccc12	GRIN3A LBD mod 28.7
